In publication PMC10726135, “HNF4α isoforms regulate the circadian balance between carbohydrate and lipid metabolism in the liver”:
Over roughly 18,000 sequences, “log2 normalized intensity” has its median near 0.39; the highest 2% begin near 6.6. Only a selection was taken, and the highest values are over-represented in it overall.

Molecular target: T1, HNF4alpha2 (COS-7 nuclear extract) (Homo sapiens, UniProt P41235 1-474)
T1 sequence: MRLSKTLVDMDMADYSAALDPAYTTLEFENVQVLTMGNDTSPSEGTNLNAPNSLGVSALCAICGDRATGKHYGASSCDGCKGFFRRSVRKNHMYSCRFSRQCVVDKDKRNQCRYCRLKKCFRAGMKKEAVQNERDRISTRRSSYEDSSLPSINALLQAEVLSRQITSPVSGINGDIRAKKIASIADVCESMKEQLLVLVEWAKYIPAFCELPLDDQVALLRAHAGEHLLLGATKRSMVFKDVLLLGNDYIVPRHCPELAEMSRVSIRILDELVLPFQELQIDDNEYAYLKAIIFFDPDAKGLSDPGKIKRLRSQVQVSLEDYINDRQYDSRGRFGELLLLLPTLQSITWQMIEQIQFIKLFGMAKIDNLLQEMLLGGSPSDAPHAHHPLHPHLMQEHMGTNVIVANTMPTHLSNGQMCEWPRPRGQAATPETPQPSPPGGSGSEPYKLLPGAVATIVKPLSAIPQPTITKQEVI
Assay: protein-binding microarray; COS-7 nuclear extract on double-stranded Agilent 4x180k PBM; binding buffer, salt, pH and temperature not given in the material; high values mean tight binding
Settings: chain copies: 2; label: 3' end of strand 1 on the slide; dsDNA, one strand shown
Outline: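 A human HNF4α isoform was expressed in COS-7 cells by transient CaPO4 transfection, and nuclear extracts were prepared. These were applied to a custom Agilent SurePrint G3 4x180k array carrying ~44,000 test sequences in quadruplicate as double-stranded ~60-nt oligonucleotides, and an Agilent G2565CA scanner imaged bound HNF4α at 2-µm resolution. The background-corrected, normalized gProcessedSignal from Agilent software was used as the binding signal.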

Point of comparison: “TCTTTTTGCCACTAGGGGTCACTGTCACATGCCTAGGGAGATTAGAGTATCGGTCGA”, binding signal 2.7 log2 normalized intensity. Against it:
- CAGTGGTAACCACAGTACTGTCTTTTTGCCGCCTAGGGAGATTAGAGTATCGGTCGA — lower, -0.854 log2 normalized intensity
- TTGCATAGGCATTGTCTTGAAAGATAAAGTGCCTAGGGAGATTAGAGTATCGGTCGA — lower, 0.627 log2 normalized intensity
- TTGATATTTATCAAGATGAACTTTGACCCAGCCTAGGGAGATTAGAGTATCGGTCGA — higher, 10.8 log2 normalized intensity
- ATTTTTCCCTTTGATATTTATCAAGATGAAGCCTAGGGAGATTAGAGTATCGGTCGA — lower, 0.736 log2 normalized intensity
- ATTTATCAAGATGAACTTTGACCCACCTACGCCTAGGGAGATTAGAGTATCGGTCGA — higher, 8.26 log2 normalized intensity
- ATGAACTTTGACCCACCTACATTGATATTCGCCTAGGGAGATTAGAGTATCGGTCGA — higher, 4.81 log2 normalized intensity
- TCCCTTTGATATTTATCAAGATGAACTTTGGCCTAGGGAGATTAGAGTATCGGTCGA — higher, 4.93 log2 normalized intensity
- CACCCAGAACTTTGACCGTTTGATTATTTGGCCTAGGGAGATTAGAGTATCGGTCGA — lower, 2.56 log2 normalized intensity
- CATGTTGAGTGGAATATGAGGTCAGGGTTCGCCTAGGGAGATTAGAGTATCGGTCGA — higher, 2.71 log2 normalized intensity
- GGGCTGGAACACAAAGAAAGCCAAAGTTCAGCCTAGGGAGATTAGAGTATCGGTCGA — lower, 2.41 log2 normalized intensity
- CATTGGACCCTCCCAGCCAAACCCCACTCCGCCTAGGGAGATTAGAGTATCGGTCGA — higher, 5.01 log2 normalized intensity
- TGTAACTGTAACTATATTGACCACCTCCTCGCCTAGGGAGATTAGAGTATCGGTCGA — lower, 1.76 log2 normalized intensity
- ACTGCTTACCCTGCAGTGTGACCTTTGCCTGCCTAGGGAGATTAGAGTATCGGTCGA — higher, 7.83 log2 normalized intensity
- GATGTTCTACACTGCTTACCCTGCAGTGTGGCCTAGGGAGATTAGAGTATCGGTCGA — lower, 0.052 log2 normalized intensity
- TCTACACTGCTTACCCTGCAGTGTGACCTTGCCTAGGGAGATTAGAGTATCGGTCGA — higher, 4.19 log2 normalized intensity
- TTACCCTGCAGTGTGACCTTTGCCTTCTTGGCCTAGGGAGATTAGAGTATCGGTCGA — higher, 7.49 log2 normalized intensity
- CTGCAGTGTGACCTTTGCCTTCTTGACATCGCCTAGGGAGATTAGAGTATCGGTCGA — higher, 5.94 log2 normalized intensity
- GTGTGACCTTTGCCTTCTTGACATCTCTCTGCCTAGGGAGATTAGAGTATCGGTCGA — higher, 4.43 log2 normalized intensity
- GTGCTCTGGGTCTGTCCTTTGTGTTTATGGGCCTAGGGAGATTAGAGTATCGGTCGA — lower, 2.66 log2 normalized intensity
- CAGTGGGCCCAGAGCACAACCTTTGGCCGTGCCTAGGGAGATTAGAGTATCGGTCGA — higher, 4.45 log2 normalized intensity
- TTGCCCACCAATGATCAAAGGTTAGTCTTAGCCTAGGGAGATTAGAGTATCGGTCGA — higher, 3.63 log2 normalized intensity
- AAAACATATTTGCATAATGGAGCAAAGGTCGCCTAGGGAGATTAGAGTATCGGTCGA — higher, 5.4 log2 normalized intensity
- CACCACTAGGAAACTGACCTTTGCTCATGAGCCTAGGGAGATTAGAGTATCGGTCGA — higher, 6.73 log2 normalized intensity
- CTACTACTTGACCTTTGAAACATATCCAGAGCCTAGGGAGATTAGAGTATCGGTCGA — higher, 5.48 log2 normalized intensity
- ATTCTCACCACTAGGAAACTGACCTTTGCTGCCTAGGGAGATTAGAGTATCGGTCGA — higher, 5.16 log2 normalized intensity
- GATGAGTGACCTTTGACCTCAGAGAGCCGGGCCTAGGGAGATTAGAGTATCGGTCGA — higher, 9.56 log2 normalized intensity
- GTGACCTTTGACCTCAGAGAGCCGGAAACTGCCTAGGGAGATTAGAGTATCGGTCGA — higher, 7.21 log2 normalized intensity
- GGCTGATGACCTTTGACTGAGATGGGAGCAGCCTAGGGAGATTAGAGTATCGGTCGA — higher, 4.03 log2 normalized intensity
- AAAGACTTGCTCATTGATGAGTGACCTTTGGCCTAGGGAGATTAGAGTATCGGTCGA — higher, 6.15 log2 normalized intensity
- ACCACATTCTCACCACTAGGAAACTGACCTGCCTAGGGAGATTAGAGTATCGGTCGA — higher, 3.23 log2 normalized intensity
- ATGGGATGACCTTTGAGCAATAGGAAATGGGCCTAGGGAGATTAGAGTATCGGTCGA — higher, 4.18 log2 normalized intensity
- CTAGGAAACTGACCTTTGCTCATGACTATTGCCTAGGGAGATTAGAGTATCGGTCGA — higher, 5.53 log2 normalized intensity
- TCATTGATGAGTGACCTTTGACCTCAGAGAGCCTAGGGAGATTAGAGTATCGGTCGA — higher, 9.89 log2 normalized intensity
- TTGCCCCTTTGACCCTCGGGCCTCCCTAGAGCCTAGGGAGATTAGAGTATCGGTCGA — higher, 3.97 log2 normalized intensity
- CTCTGCAAACATTTATTTTGTGTGCTAGATGCCTAGGGAGATTAGAGTATCGGTCGA — lower, 1.54 log2 normalized intensity
- TTGCCCACATTCACACAATCAGTGTGTTGAGCCTAGGGAGATTAGAGTATCGGTCGA — lower, -0.0239 log2 normalized intensity
- AGCAGTCCCTTCCCCCCTCCTCATTGAGAGGCCTAGGGAGATTAGAGTATCGGTCGA — higher, 4.37 log2 normalized intensity
- TTGCACCAGTTTCTCAACAGACCCCTGAATGCCTAGGGAGATTAGAGTATCGGTCGA — lower, 2.27 log2 normalized intensity
- CTTGACGCTAACTTCCAGATCAAAGGACATGCCTAGGGAGATTAGAGTATCGGTCGA — lower, 0.608 log2 normalized intensity
- GTCTAATTGTGCTGAGAGAGTCCTTGTTTGGCCTAGGGAGATTAGAGTATCGGTCGA — lower, 1.63 log2 normalized intensity
- GCAGATGGGCAGCACTGTGATTTGTTCAGGGCCTAGGGAGATTAGAGTATCGGTCGA — lower, 0.439 log2 normalized intensity
- GTCTGCTGCCCAGACACACAATATTATGTTGCCTAGGGAGATTAGAGTATCGGTCGA — lower, -0.79 log2 normalized intensity
- GGAGATAACCCATCTGGGGAAAGTGCAAGGGCCTAGGGAGATTAGAGTATCGGTCGA — lower, -0.913 log2 normalized intensity
- CTTGGGGGAGGAGGGCAACCTTTGAACTGGGCCTAGGGAGATTAGAGTATCGGTCGA — higher, 5.3 log2 normalized intensity
- TGGACAACTGTACTTTGGACTGGGGACCTGGCCTAGGGAGATTAGAGTATCGGTCGA — higher, 5.1 log2 normalized intensity
- CTGGTTCTGCAAGGCAACTGACCTTTGGATGCCTAGGGAGATTAGAGTATCGGTCGA — higher, 8.08 log2 normalized intensity
- TCTGGTGCCAAGGAGCCTCTGCAACCTTTGGCCTAGGGAGATTAGAGTATCGGTCGA — lower, 2.46 log2 normalized intensity
- TCTGCAAGGCAACTGACCTTTGGATCTGGGGCCTAGGGAGATTAGAGTATCGGTCGA — higher, 7.21 log2 normalized intensity
- TTCTTCTGGTTCTGCAAGGCAACTGACCTTGCCTAGGGAGATTAGAGTATCGGTCGA — higher, 3.64 log2 normalized intensity
- TATACAAGAAAGAAAGAATGTTTGCTTCTGGCCTAGGGAGATTAGAGTATCGGTCGA — lower, -0.716 log2 normalized intensity
- GGTGGACTTTGTAGCTCAAACAGTCTAAAAGCCTAGGGAGATTAGAGTATCGGTCGA — lower, 2.3 log2 normalized intensity
- GTTAAAGTTGCCTGATGACAACTGAATGTGGCCTAGGGAGATTAGAGTATCGGTCGA — lower, 0.26 log2 normalized intensity
- ACACCGTATCATCAAACCTGTTATTTGCGCGCCTAGGGAGATTAGAGTATCGGTCGA — lower, 1.25 log2 normalized intensity
